The panel holds about 83,000 compounds, 20% with a hit somewhere; the sample as a whole holds those more often.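 Compound tested at a single concentration for 48 hours in 96-well plates; a percent growth value below 10 was scored as active.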 Unmarked numbers belong to inactive results. The source made the active and inactive calls.

Test systems include T-47D breast; BT-549 breast; MDA-MB-435 melanoma; SW-620 colon; MCF7 breast; HCT-116 colon; HCC-2998 colon; KM12 colon; MDA-MB-468 breast.
Assay in all cases: NCI-60 one-dose screen, 48 h (100 = growth as untreated, 0 = no growth, -100 = all killed)
Common to all, as to details: 10 µM unless noted

With `CC1=C(C(=O)OCc2ccccc2)C(c2ccc(N(C)C)cc2)n2c(nc3ccccc32)N1` (stereo not drawn), the growth in the test on T-47D breast is 84.6%; in the test with BT-549 breast it was 82.8%; in the test on MDA-MB-435 melanoma, 29.4%; in the test with SW-620 colon, 103%; in the test with MCF7 breast, 65.2%; in the test with HCT-116 colon, 87.7%. Further, the growth is 90.8% with HCC-2998 colon, 73.4% in the test on KM12 colon and 69.8% in the test with MDA-MB-468 breast.

For `Cc1ccc(C(C(=O)NC2CCCCC2)N(Cc2ccccc2Cl)C(=O)c2ccc(CN3CCOCC3)o2)o1` (stereo not drawn), the growth with T-47D breast was 99.9%; with BT-549 breast, 152%; with MDA-MB-435 melanoma, 102%; with SW-620 colon it was 105%; in the test with MCF7 breast it was 95.3%; in the test on HCT-116 colon, 89.1%. For the same molecule, the growth in the test with HCC-2998 colon was 94.7%; in the test on KM12 colon, 99.4%; in the test on MDA-MB-468 breast, 84.7%.

As for `FC(F)(F)CN1CCN(CCn2c(C(F)(F)F)cc3c(Cl)ncnc32)CC1`, the growth in the test with T-47D breast was 59.3%; in the test with BT-549 breast it was -27.2% (active); with MDA-MB-435 melanoma, 38.7%; in the test on SW-620 colon, 11.3%; with MCF7 breast it was 25.3%; with HCT-116 colon it was 1.79% (active). In addition, the results for the growth in the test with HCC-2998 colon, in the test with KM12 colon and in the test with MDA-MB-468 breast were -96.7% (active), 70.7% and -64% (active), respectively.

Consider `O=C1/C(=C/c2cccc3c2OCO3)Cc2c(F)cc(Br)cc21`, for which the growth was 95.2% with T-47D breast; 123% in the test on BT-549 breast; 104% in the test with MDA-MB-435 melanoma; 114% in the test with SW-620 colon; 84.2% in the test with MCF7 breast; 104% with HCT-116 colon. The growth with HCC-2998 colon was 117%; in the test on KM12 colon it was 110%; with MDA-MB-468 breast, 105%.

As for `Cc1ccc(NC(=O)N/N=C/c2c[nH]c3ccccc23)c(C)c1`, the growth was 46.7% in the test on T-47D breast; 17.2% in the test on BT-549 breast; -14.3% (active) in the test on MDA-MB-435 melanoma; 24.8% in the test with SW-620 colon; 7.55% (active) in the test with MCF7 breast; -15.3% (active) in the test with HCT-116 colon. Moreover, the growth in the test with HCC-2998 colon is -11.2% (active); in the test with KM12 colon, -25.5% (active); with MDA-MB-468 breast it was 3.12% (active).

`CN1CCN(C(=O)Oc2cc3c(c4ccccc24)[C@H](CCl)CN3C(=O)c2cc3cc(OCCCN4CCC4)ccc3[nH]2)[C@@H]2CSSC[C@H]21`: the growth was -5.44% (active) in the test with T-47D breast; -49.8% (active) with BT-549 breast; -36.2% (active) in the test on MDA-MB-435 melanoma; 4.87% (active) in the test on SW-620 colon; -63.4% (active) in the test on MCF7 breast; 1.54% (active) with HCT-116 colon. The growth with HCC-2998 colon was -83.3% (active); with KM12 colon, -40.5% (active); in the test with MDA-MB-468 breast, -72.1% (active).

In the case of `CCCCCCCCc1ccc(C(=O)Nc2ccc(C)cc2C(=O)O)cc1`, the growth is 94% in the test with T-47D breast; 104% in the test with BT-549 breast; 104% with MDA-MB-435 melanoma; 103% with SW-620 colon; 85.2% in the test on MCF7 breast; 75.5% with HCT-116 colon. Also, the growth in the test on HCC-2998 colon is 106%; with KM12 colon, 50.3%; with MDA-MB-468 breast it was 70.5%.

On to `CC1=C(C(=O)Nc2ccccc2)C(c2cccc3ccccc23)n2c(nc3ccccc32)N1` (stereo not drawn), for which the growth in the test on T-47D breast was 88.9%; in the test with BT-549 breast it was -2.15% (active); in the test on MDA-MB-435 melanoma it was 74.4%; in the test with SW-620 colon, 67.6%; with MCF7 breast, 38.5%; in the test on HCT-116 colon it was 0.0484% (active). In addition, the growth with HCC-2998 colon was 90.5%; with KM12 colon, 89.9%; with MDA-MB-468 breast, 49.9%.

Take `O=C1CCC(N2C(=O)c3cccc(NCCCCCC(=O)N4CCN(c5ccc6nc7c(nc6c5C(F)(F)F)C(=O)c5ncccc5C7=O)CC4)c3C2=O)C(=O)N1` (stereo not drawn): the growth with T-47D breast was -41.1% (active); in the test on BT-549 breast it was -76.8% (active); in the test with MDA-MB-435 melanoma it was -79.8% (active); with SW-620 colon it was -50.9% (active); with MCF7 breast it was -71.6% (active); in the test with HCT-116 colon, -86% (active). The growth is -98% (active) with HCC-2998 colon, -49.6% (active) with KM12 colon and -49.9% (active) in the test with MDA-MB-468 breast.

Consider `O=C1Nc2ccc(F)cc2/C1=C/C(=O)c1cc2ccccc2oc1=O`, for which the growth with T-47D breast is 93.4%; in the test with BT-549 breast, 116%; with MDA-MB-435 melanoma it was 103%; in the test on SW-620 colon, 20.9%; in the test on MCF7 breast, 69.4%; in the test on HCT-116 colon it was 88.7%. In addition, the growth was 121% in the test with HCC-2998 colon, 101% in the test on KM12 colon and 22.3% in the test on MDA-MB-468 breast.

For `O=C(N/N=C/c1ccc(-c2cccc([N+](=O)[O-])c2)s1)c1[nH]c2ccc(Br)cc2c1-c1ccccc1`, the growth was 92.5% in the test on T-47D breast; 88.4% in the test with BT-549 breast; 98.3% in the test with MDA-MB-435 melanoma; 99% with SW-620 colon; 54.4% in the test with MCF7 breast; 82.9% in the test on HCT-116 colon. Moreover, the growth in the test on HCC-2998 colon is 107%; in the test on KM12 colon, 109%; in the test with MDA-MB-468 breast, 103%.

On to `CN(C)c1nc(NCCNS(=O)(=O)c2ccc(C3=Nc4c(N)nc(N)nc4NC(c4ccc(C(F)(F)F)cc4)C3)cc2)nc(N2CCOCC2)n1` (stereo not drawn), for which the growth is 24.7% with T-47D breast; 1.02% (active) in the test with BT-549 breast; 44.3% in the test on MDA-MB-435 melanoma; 54.7% in the test on SW-620 colon; 21.8% in the test on MCF7 breast; 17.1% in the test on HCT-116 colon. Besides, the growth with HCC-2998 colon is 27.3%; in the test with KM12 colon, 47.8%; in the test with MDA-MB-468 breast, 5.66% (active).

These data come from PubChem BioAssay (NCI).
